In all, about 35,000 sequences were measured (“fluorescence intensity (a.u.)”: median about 10,000, highest 2% from about 52,000 on). Shown is part of a subset that was picked to be rich in the highest values.

The assay addresses T1, OsWOX13 (Oryza sativa, UniProt Q5QMM3 1-267).
T1 sequence: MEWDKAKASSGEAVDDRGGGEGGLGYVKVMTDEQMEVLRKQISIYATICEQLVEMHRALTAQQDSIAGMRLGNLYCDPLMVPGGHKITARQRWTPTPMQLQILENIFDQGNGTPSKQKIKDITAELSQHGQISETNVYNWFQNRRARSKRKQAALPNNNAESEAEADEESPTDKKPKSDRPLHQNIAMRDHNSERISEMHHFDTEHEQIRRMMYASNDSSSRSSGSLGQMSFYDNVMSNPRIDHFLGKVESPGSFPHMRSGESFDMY
In words: protein-binding microarray (RPBM); PBS, 2% BSA, 51.3 ng/ul salmon testes DNA, 50 uM zinc acetate, 200 nM TF, 25 C, 1 h; high values mean tight binding. The settings on record: protein: recombinant; tags: N-terminal polyhistidine and DsRed monomer fusion (pET32a); label: CyDye5-dUTP incorporated in the synthesized complementary strand; 3' TTTTT single-stranded linker to array surface; dsDNA, one strand shown. In outline:
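Ni–NTA purification followed expression in E. coli BL21-CodonPlus of transcription factors fused N-terminally to a polyhistidine tag and DsRed. At 200 nM in PBS with 2% BSA, salmon testes DNA and 50 µM zinc acetate, the protein was incubated for 1 h at 25 °C with a custom Agilent array that had been primer-extended with Cy5-dUTP and blocked with 2% BSA. After washing, the array was read on an Axon 4000B scanner. The binding signal is per-feature fluorescence intensity in arbitrary units.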
Take “ACTTTTCAGTTACATCATCTCTAATTTCAATTGAAATCCACGGAGTCACCTAGTGCAG”: the binding signal is 7120 fluorescence intensity (a.u.).
As to “TGTGATTGGTAATTGCCGAACTATTTGAAAATGGTGCGTGCGGAGTCACCTAGTGCAG”, the binding signal was 62300 fluorescence intensity (a.u.).
The figure for “GAATAATTATTACACAATGCTAATTAATTTCACAATATTGCGGAGTCACCTAGTGCAG” is 38800 fluorescence intensity (a.u.); for “TTTTGATCACACCATGATTGATGCACAAATCCATATGAACCGGAGTCACCTAGTGCAG” it is 36800 fluorescence intensity (a.u.).
The figure for “AGTAATTGATTGGCCGGATGCTACCGGTAGTTACTGACTACGGAGTCACCTAGTGCAG” is 60500 fluorescence intensity (a.u.); for “AATTTTGATAGGGTAGAATTGAAAATGTTTATTTGGATTGCGGAGTCACCTAGTGCAG” it is 10500 fluorescence intensity (a.u.).
In the case of “AATATCCCATGATTGACTAGCTAGATGAATCCATATGGGTCGGAGTCACCTAGTGCAG”, the binding signal is 36500 fluorescence intensity (a.u.).
Regarding “TGCTGTAATTACTTTTCTGTAATTTGGATTAATCCTTCGCCGGAGTCACCTAGTGCAG”, the binding signal was 40800 fluorescence intensity (a.u.).
For “ATATAGTTGTGATTAATTAGTGAGTAGAGTGTGATACCTGCGGAGTCACCTAGTGCAG”, the binding signal was 22100 fluorescence intensity (a.u.).
As for “ACTTAATTATGTTGTGGTTAATTAGCCCCGAAATGGTCGTCGGAGTCACCTAGTGCAG”, the binding signal was 52900 fluorescence intensity (a.u.).
On to “TGAAATTATTAGCAGGGTTTTAAATCTTCTGTTATAGCTGCGGAGTCACCTAGTGCAG”, for which the binding signal was 4040 fluorescence intensity (a.u.).
The figure for “GAATGATTGTGGATGATGAAATAAATACTGCTCTTGTCAGCGGAGTCACCTAGTGCAG” is 33400 fluorescence intensity (a.u.); for “ACATATAATTGCCACGTCAGCGCCACATCAATGCCACGTGCGGAGTCACCTAGTGCAG” it is 23200 fluorescence intensity (a.u.).
“GCTGATGACTTTTCTCCCGGTTTCATATTTTCTTTTAGAACGGAGTCACCTAGTGCAG”: the binding signal is 8420 fluorescence intensity (a.u.).
As to “ACAAAACCAACTAATTAGGCAGGCAGCCATTTACCTCCATCGGAGTCACCTAGTGCAG”, the binding signal is 5480 fluorescence intensity (a.u.).
In the case of “CTGCAACTAAATTTTAGGATTAATTTAAGGAACTTTCGGGCGGAGTCACCTAGTGCAG”, the binding signal was 11300 fluorescence intensity (a.u.).
On to “AGTAATTGATTAATTTTGTGACAGAGGTGGTCACTATATGCGGAGTCACCTAGTGCAG”, for which the binding signal was 61000 fluorescence intensity (a.u.).
Regarding “CACTGACGGAGAAATTTACCGGTCAATGGCCGTCGTCGGTCGGAGTCACCTAGTGCAG”, the binding signal is 18000 fluorescence intensity (a.u.).
On to “TCTTAATTGAAAGAGTTTTCATCATGTCTTTCAGTCACCACGGAGTCACCTAGTGCAG”, for which the binding signal is 53900 fluorescence intensity (a.u.).
Take “TTATAATTAGAACTTTTATATGTGTGTTATGCACGACTTACGGAGTCACCTAGTGCAG”: the binding signal was 4050 fluorescence intensity (a.u.).
As to “TTTCCATTAATAAATTGAAACATATTGAACTAGATCGTTCCGGAGTCACCTAGTGCAG”, the binding signal is 15600 fluorescence intensity (a.u.).
Turning to “TAAGTAATTATTTATTCTTTTCATATCATTTGATTCATTGCGGAGTCACCTAGTGCAG”, the binding signal is 15400 fluorescence intensity (a.u.).
For the sequence “TGATGATTGGTTTCTTGGCCAATGGTTTGGTTGTTGTTTTCGGAGTCACCTAGTGCAG”, the binding signal is 23100 fluorescence intensity (a.u.).
Turning to “CTTATTATAAAGATTTAATTATAACAAATATAATGGTATGCGGAGTCACCTAGTGCAG”, the binding signal is 4800 fluorescence intensity (a.u.).
The same measure for “TAAAATTATCAAAATATTATATTATACACATAAGATTGTACGGAGTCACCTAGTGCAG”: 5140 fluorescence intensity (a.u.); for “AAATTAAATTGCCCGGATCAATGGCTACAAATACCCCATGCGGAGTCACCTAGTGCAG”: 15200 fluorescence intensity (a.u.).
For “ATAATTAGATTAAAATAGATTTTACCCGTTGCAATGCACGCGGAGTCACCTAGTGCAG”, the binding signal was 56200 fluorescence intensity (a.u.).
The figure for “TACTATGATTTTCTTTGAATTCAGGTCCTTGCGATTCCAGCGGAGTCACCTAGTGCAG” is 3510 fluorescence intensity (a.u.); for “TGCTGATTGGTATGCATAGAGTATGTATGGAAACCTTGTGCGGAGTCACCTAGTGCAG” it is 56600 fluorescence intensity (a.u.); for “GTAATTATAATAATGAGTTACTGATCGAGAGGAGGAGAGGCGGAGTCACCTAGTGCAG” it is 7580 fluorescence intensity (a.u.).
“ATTAACGACTTTTAATTTGAAACGGATTGAGTAGCTAGTTCGGAGTCACCTAGTGCAG”: the binding signal is 16100 fluorescence intensity (a.u.).
The figure for “GATAGATGATATACCCGTTAACAATGAGACGTTTGTGGAGCGGAGTCACCTAGTGCAG” is 3270 fluorescence intensity (a.u.); for “CCCTCCATCCCCTCAGTCCACTCAATCACCACACCAGCCACGGAGTCACCTAGTGCAG” it is 3850 fluorescence intensity (a.u.); for “AGTGATTAGTAGCAGCAGAAAGAGTGGAAGATTTAGAGGACGGAGTCACCTAGTGCAG” it is 17800 fluorescence intensity (a.u.).
Regarding “GGATAATGATTTGACATTGATTGCGGTCTCGTTATTTTCTCGGAGTCACCTAGTGCAG”, the binding signal is 59500 fluorescence intensity (a.u.).
As for “CTTAACTTTAAATATATAATTTTATAATAATTTTACGTTGCGGAGTCACCTAGTGCAG”, the binding signal is 17500 fluorescence intensity (a.u.).
As to “CAAATTTATAATAATTAAAATTTAATTAATTATGTGTTAACGGAGTCACCTAGTGCAG”, the binding signal is 57700 fluorescence intensity (a.u.).
In the case of “ATTATTATAAATTATTTCCTCCGTTTCACAATGTAAGTCACGGAGTCACCTAGTGCAG”, the binding signal is 5530 fluorescence intensity (a.u.).
The figure for “TAATACTTAATTAATTATATGCTAAATGCTTCTTCGTTTTCGGAGTCACCTAGTGCAG” is 27300 fluorescence intensity (a.u.); for “AAAGGGATGAGATTGAAGCAATTCCCGTGACTAGAAAACGCGGAGTCACCTAGTGCAG” it is 3320 fluorescence intensity (a.u.).
On to “GGTCCTAATTGACAAATCCACAGAAGTAGTACTCCAGGAGCGGAGTCACCTAGTGCAG”, for which the binding signal is 53000 fluorescence intensity (a.u.).
The same measure for “CTCATAACACTTTCCTAATTGCCTCATATGCGGCCTTCCCCGGAGTCACCTAGTGCAG”: 7620 fluorescence intensity (a.u.); for “GCCCTACACAATTTAATTACGTTGACACTGGCCGGTCTTACGGAGTCACCTAGTGCAG”: 7560 fluorescence intensity (a.u.).

The values above are taken from publication PMC7819943, “Rice protein-binding microarrays: a tool to detect cis-acting elements near promoter regions in rice”.
